Data on 39 molecules can be found in PubChem BioAssay (NCATS).

Inconclusive results are not listed. Where a call stands in place of a potency, no number is given. For some assays here: Results with a measured potency or affinity are listed apart. Active and inactive are the calls of the source. Unless noted, the rule behind the calls is not given here.

The first assay is described as follows: qHTS Assay for Identifying Gametocytocidal Compounds (AID 743244; active = well fitted curve in the direction sought with a large enough effect; note: potency is the fitted concentration of half-maximal effect;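 for max response: actives lower the fluorescent signal which means gametocytes are killed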). Conditions: P. falciparum 3D7 stage III-V gametocytes, alamarBlue, 72 h; max response: active compounds read low. A digest of the protocol:
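Viability read-out was resazurin reduction (alamarBlue, 24 h) measured at Ex 525/Em 598 nm. Beforehand, late-stage (III-V) 3D7 P. falciparum gametocytes at 20,000 cells/well were incubated with compound 72 h at 37C under 5% CO2.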
For orientation: qHTS replaces the single test concentration by a dilution series.
As for `CC(=O)[O][Hg][c]1ccccc1`, the Potency was 1.12 µM (active).
Regarding `CCCCOC(=O)c1ccccc1C(=O)OCc1ccccc1`, the max response was 13.2% (inactive).
As for `Nc1c(Cl)c(Cl)c(Cl)c(Cl)c1Cl`, the max response was 4.37% (inactive).
Consider `O=S(=O)(O)C(F)(F)C(F)(F)C(F)(F)C(F)(F)F`, for which the max response was -9.45% (inactive).
`Nc1cccc2c(N)cccc12`: the Potency was 25.1 µM (active).

Assay in another assay: not given
Conditions: Ebola virus entry assay, ratio channel.
Regarding `Nc1nc2ccc([N+](=O)[O-])cc2s1`, the outcome was inactive.
For orientation: AC50 means the concentration at which the activity in the assay is half-maximal. Turning to `CCCCCCCCCCCCCC[N+](C)(C)C`, the AC50 was 25.1 µM (active).
Still for that read-out and setting: the result for `CC(=O)[O][Hg][c]1ccccc1` reads 4.47 µM (active).
For the molecule `CCCCOC(=O)c1ccccc1C(=O)OCc1ccccc1`, the result was inactive.
On to `Nc1c(Cl)c(Cl)c(Cl)c(Cl)c1Cl`, for which the result was inactive.
For the molecule `CN(C)c1ccc(N=NS(=O)(=O)O)cc1`, the result was inactive.
For `O=S(=O)(O)C(F)(F)C(F)(F)C(F)(F)C(F)(F)F`, the outcome was inactive.
For the molecule `Nc1cccc2c(N)cccc12`, the outcome was inactive.
`CCCN(CCC)c1c([N+](=O)[O-])cc(S(N)(=O)=O)cc1[N+](=O)[O-]`: the AC50 was 8.91 µM (active).

Assay in another assay: not given
Conditions: Ebola virus entry assay, green channel fluorescence.
For `CCCCC(CC)COC(=O)c1ccc(N(C)C)cc1` (centres undefined), the result was inactive.
For the molecule `CCCOC(=O)c1ccc(O)cc1`, the molecule was called inactive.
Turning to `Nc1ccc(S(=O)(=O)Nc2ccccc2)cc1`, the molecule was called inactive.
As for `C[C@@H](N)C(=O)O`, the molecule was classed as inactive.
For `O=C(O)Cc1ccccc1Oc1ccc(Cl)cc1Cl`, the call was inactive.
Same read-out and setting: the result for `O=C(Oc1ccccc1)c1cccc(C(=O)Oc2ccccc2)c1` reads “inactive”; that for `CC(=O)N[C@@H](CCC(N)=O)C(=O)O`, “inactive”.
Same read-out and setting: the result for `C/C(=C1\CCOC(=O)S1)N(C=O)Cc1cnc(C)nc1N` reads “inactive”; that for `O=[N+]([O-])c1cccc(S(=O)(=O)NCCNS(=O)(=O)c2cccc([N+](=O)[O-])c2)c1`, “inactive”.
As for `CCN(CC)c1ccc(C(=C2C=CC(=[N+](CC)CC)C=C2)c2cc(S(=O)(=O)O)ccc2S(=O)(=O)[O-])cc1`, the molecule was classed as inactive.
Regarding `CCCCCCCCCCC(CO)CCCCCCCC` (centres undefined), the molecule was called inactive.
Same read-out and setting: as for `CN(C(=O)C(Cl)Cl)c1ccc(OC(=O)c2ccco2)cc1`, the entry is “inactive”; as for `O=C(O)CC(O)C(=O)O` (centres undefined), “inactive”.
`N#C/C(=C1\SCC(c2ccccc2Cl)S1)n1ccnc1` (centres undefined): the molecule was classed as inactive.
Still for that read-out and setting: as for `C[C@]12C[C@H](O)[C@H]3[C@@H](CCC4=CC(=O)CC[C@@]43C)[C@@H]1CC[C@@H]2C(=O)CO`, the entry is “inactive”; as for `C[C@H](CN1CCCC1)C(=O)c1ccc(C(F)(F)F)cc1`, “inactive”.
On to `[Cl][In]([Cl])[Cl]`, for which the result was inactive.
Take `Cc1ccccc1N=Nc1ccc(N=Nc2c(O)ccc3ccccc23)c(C)c1`: the result was inactive.
Take `CCC(=O)O[C@@H]1C=C2CCC3C(CCC4(C)C3CC[C@@H]4OC(=O)CC)C2CC1` (some centres undefined): the result was inactive.
Consider `c1ccc2[nH]ccc2c1`, for which the molecule was called inactive.
On to `Fc1cc(Br)ccc1CBr`, for which the molecule was called inactive.
With `COc1c(N2CCNC(C)C2)c(F)cc2c(=O)c(C(=O)O)cn(C3CC3)c12` (centres undefined), the molecule was called inactive.
With `O=C(O)CNC(=O)CNC(=O)CNC(=O)CSC(=O)c1ccccc1`, the outcome was inactive.
`CCOC(=O)C(=O)CCCCCCl`: the molecule was called inactive.
As for `O=C(O)c1ccccn1`, the molecule was called inactive.
On the same count and under the same terms, the result for `C#CC(C)(CC)OC(=O)c1ccccc1C(=O)O` (centres undefined) reads “inactive”.
Turning to `CCN1CCN(c2cc3c(cc2F)c(=O)c(C(=O)O)cn3C2CC2)CC1`, the call was inactive.
Take `Cc1c(C)c2c(c(C)c1OC(=O)c1cccnc1)CC[C@@](C)(CCC[C@H](C)CCC[C@H](C)CCCC(C)C)O2`: the call was inactive.
For `Cc1cc(-c2ccccc2)nnc1NCCN1CCOCC1`, the molecule was called inactive.
On to `COc1cc(S(N)(=O)=O)cc(C(=O)O)c1OC`, for which the result was inactive.
